The target in assay [1] is Androgen receptor (Homo sapiens) (UniProt P10275). In words: qHTS assay for small molecule agonists of androgen receptor signaling (AID 588515; active means well fitted curve in the direction sought with a large enough effect in the signal ratio, with a control signal flat; the % refers to the signal ratio; further: potency means the concentration at half of the fitted maximal effect; on activation: on the % scale 0 is the no-effect control and ±100 the full control effect). Conditions: AR-UAS-bla HEK293, beta-lactamase ratio, agonist 16 h; activation: stronger effect = higher value. A digest of the protocol: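 Stimulation of an AR-responsive β-lactamase reporter in GripTite HEK293 cells was measured after 16 h compound exposure at 37 °C, via CCF4 fluorescence after 2 h RT. EC50 from Hill fits, normalized to R1881 at 30 nM.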
Chain of Androgen receptor (Homo sapiens) (P10275 whole entry, looked up): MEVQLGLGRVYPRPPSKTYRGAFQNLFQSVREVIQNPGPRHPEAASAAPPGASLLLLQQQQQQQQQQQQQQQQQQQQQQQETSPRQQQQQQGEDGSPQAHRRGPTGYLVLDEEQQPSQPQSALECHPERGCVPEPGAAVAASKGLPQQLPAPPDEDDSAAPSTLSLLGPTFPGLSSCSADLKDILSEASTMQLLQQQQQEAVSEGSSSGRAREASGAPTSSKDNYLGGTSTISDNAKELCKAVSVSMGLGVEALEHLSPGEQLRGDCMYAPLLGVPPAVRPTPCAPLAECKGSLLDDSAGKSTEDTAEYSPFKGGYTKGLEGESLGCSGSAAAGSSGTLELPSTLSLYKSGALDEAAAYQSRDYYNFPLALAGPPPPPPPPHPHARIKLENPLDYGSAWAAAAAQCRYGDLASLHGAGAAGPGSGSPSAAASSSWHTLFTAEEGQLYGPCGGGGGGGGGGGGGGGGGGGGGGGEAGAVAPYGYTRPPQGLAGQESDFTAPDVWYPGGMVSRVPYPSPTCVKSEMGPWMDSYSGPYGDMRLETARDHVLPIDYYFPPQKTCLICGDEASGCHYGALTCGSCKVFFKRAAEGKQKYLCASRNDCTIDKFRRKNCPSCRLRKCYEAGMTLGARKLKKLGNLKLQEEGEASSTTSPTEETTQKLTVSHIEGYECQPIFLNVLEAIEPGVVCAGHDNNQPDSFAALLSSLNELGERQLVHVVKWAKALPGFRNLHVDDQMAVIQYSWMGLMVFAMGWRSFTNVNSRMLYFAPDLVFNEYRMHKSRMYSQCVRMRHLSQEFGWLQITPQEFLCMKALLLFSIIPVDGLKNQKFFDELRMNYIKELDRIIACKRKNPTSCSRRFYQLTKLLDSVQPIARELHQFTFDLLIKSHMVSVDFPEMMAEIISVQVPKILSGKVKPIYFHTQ
In general terms: qHTS replaces the single test concentration by a dilution series.

For assay [2] the target is unchanged. In words: qHTS assay for small molecule antagonists of androgen receptor signaling (AID 588516; active means well fitted curve in the direction sought with a large enough effect in the signal ratio, with a control signal flat, not every such curve was filed as active; the % refers to the signal ratio; further: on the % scale 0 is the no-effect control and ±100 the full control effect). A digest of the protocol: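 Antagonist-mode qHTS: inhibition of R1881 (10 nM)-driven beta-lactamase expression in GripTite HEK 293 cells is measured after 16 h; values are Hill-derived IC50s normalized between R1881 and DMSO wells.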
Assay [3] deals with Bile acid receptor (Homo sapiens) (UniProt Q96RI1). Kind of assay: qHTS assay for small molecule antagonists of farnesoid X receptor signaling (AID 588526). Further: on the % scale 0 is the no-effect control and ±100 the full control effect. In short, it runs like this:
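Beta-lactamase reporter antagonist mode: HEK293T FXR-UAS-bla cells, titrated compound, CDCA stimulation, 16 h 37 C, CCF4 dye 2 h RT. Data normalized to CDCA 50 uM and DMSO; Hill-fit IC50.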

Assay [4] concerns the target Glucocorticoid receptor (Homo sapiens) (UniProt P04150). Kind of assay: qHTS assay for small molecule agonists of glucocorticoid receptor signaling (AID 588532; active means well fitted curve in the direction sought with a large enough effect in the signal ratio, with a control signal flat; the % refers to the signal ratio;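 further: 100% = dexamethasone at 0.1 µM and 0% = DMSO only wells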). As to conditions: HeLa MMTV-bla, beta-lactamase ratio, agonist, 18 h; stronger effect = higher value; percent of dexamethasone control, DMSO zero. In short, it runs like this: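 Quantitative HTS using CellSensor MMTV-bla HeLa cells in charcoal/dextran-treated serum; compounds tested up to 92 uM. After 18 h at 37 C, CCF4 dye reported reporter induction.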

Assay [5] has the same target. Kind of assay: qHTS assay for small molecule antagonists of glucocorticoid receptor signaling (AID 588533; active means well fitted inhibition curve with a large enough effect in the signal ratio, with a control signal flat, not every such curve was filed as active; the % refers to the signal ratio;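 further: cells stimulated with 2 nM dexamethasone as agonist; on the % scale 0 is the no-effect control and ±100 the full control effect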). A digest of the protocol:
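Antagonist-mode qHTS: compound titrations added to GRE-bla HeLa cells, then dexamethasone 2 nM final; 18 h, 37 C. CCF4 FRET fluorescence normalized to dexamethasone and DMSO; IC50 from Hill fit.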

A short description of assay [6]: qHTS assay for small molecule agonists of the antioxidant response element (ARE) signaling pathway (AID 651741; active means well fitted activation curve with a large enough effect in the signal ratio; the % refers to the signal ratio; further: potency means the concentration at half of the fitted maximal effect; on activation: % of control where 0% means no effect). In short, it runs like this: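 Beta-lactamase reporter under ARE control in HepG2 cells, 2,000 per well, was induced by 16 h compound treatment at 37 C. Read-out was fluorescence from LiveBLAzer B/G FRET substrate after 2 h at room temperature.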
Assay [7] is described as follows: qHTS assay for small molecule activators of the nuclear factor-kappa B (NF-kB) signaling pathway (AID 651749; active means well fitted activation curve with a large enough effect in the signal ratio; the % refers to the signal ratio; further: series mostly up to about 77 µM; % of control where 0% means no effect). Conditions: NF-kB-bla ME-180 cells, beta-lactamase FRET ratio, 16 h; activation: stronger effect = higher value. A digest of the protocol:
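Activation measured after 16 hr compound treatment at 37C, 5% CO2, of 2,000 ME-180 cells/well stably expressing an NF-kB response element–driven beta-lactamase reporter, via FRET-disruption fluorescence.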

Assay [8] deals with Peroxisome proliferator-activated receptor gamma (Homo sapiens) (UniProt P37231). Kind of assay: qHTS assay for small molecule antagonists of peroxisome proliferator-activated receptor gamma signaling (AID 588537; active means well fitted inhibition curve with a large enough effect in the signal ratio, with a control signal flat, not every such curve was filed as active; the % refers to the signal ratio;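 further: reporter cells co-stimulated with 50 nM rosiglitazone agonist during compound treatment; % of control where 0% means no effect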). In short, it runs like this:
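Antagonist-mode β-lactamase reporter screen run as a titration series. HEK293 PPARγ-UAS-bla cells are stimulated with rosiglitazone (50 nM final) for 16 h, then CCF4 is read at 460/530 nm. Data are scaled between DMSO and rosiglitazone and fitted to the Hill equation.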

The target of assay [9] is Vitamin D3 receptor (Homo sapiens) (UniProt P11473). In words: qHTS assay for small molecule agonists of vitamin D receptor signaling (AID 588543).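 Further: 0% = DMSO basal and 100% = reference agonist control.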 In short, it runs like this: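 qHTS in agonist mode: compound titrations stimulate a VDR-driven β-lactamase reporter in HEK293T cells over 16 h at 37 °C. Response normalized to 50 nM 1α,25-dihydroxyvitamin D3 = 100%, DMSO = 0%; Hill fitting gives EC50 and maximal response.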
Chain of Vitamin D3 receptor (Homo sapiens) (P11473 whole entry, looked up): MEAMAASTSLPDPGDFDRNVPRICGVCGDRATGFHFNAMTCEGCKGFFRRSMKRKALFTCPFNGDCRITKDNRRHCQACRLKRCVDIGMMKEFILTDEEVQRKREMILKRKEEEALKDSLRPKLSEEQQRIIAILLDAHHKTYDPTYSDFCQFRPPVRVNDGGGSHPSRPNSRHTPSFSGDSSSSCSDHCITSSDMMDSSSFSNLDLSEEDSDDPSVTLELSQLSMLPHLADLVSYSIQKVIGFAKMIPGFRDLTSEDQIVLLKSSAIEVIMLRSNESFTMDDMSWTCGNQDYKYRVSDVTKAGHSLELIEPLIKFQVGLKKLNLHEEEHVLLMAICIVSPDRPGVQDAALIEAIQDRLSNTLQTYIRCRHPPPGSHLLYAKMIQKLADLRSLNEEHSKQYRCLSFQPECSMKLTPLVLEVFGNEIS

For assay [10], the target named is Estrogen receptor (Homo sapiens) (UniProt P03372). In words: qHTS assay for small molecule antagonists of estrogen receptor alpha signaling (AID 588513; active means well fitted curve in the direction sought with a large enough effect in the signal ratio, with a control signal flat, not every such curve was filed as active; the % refers to the signal ratio; further: potency means the concentration at half of the fitted maximal effect). In short, it runs like this: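 Cells were plated at 5000/well and incubated 4 h at 37 C. Compounds were added as 1:2 dilution series, duplicates. 17-beta-estradiol (0.5nM final) was added for 18 h before CCF4 detection.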
Chain of Estrogen receptor (Homo sapiens) (P03372 whole entry, looked up): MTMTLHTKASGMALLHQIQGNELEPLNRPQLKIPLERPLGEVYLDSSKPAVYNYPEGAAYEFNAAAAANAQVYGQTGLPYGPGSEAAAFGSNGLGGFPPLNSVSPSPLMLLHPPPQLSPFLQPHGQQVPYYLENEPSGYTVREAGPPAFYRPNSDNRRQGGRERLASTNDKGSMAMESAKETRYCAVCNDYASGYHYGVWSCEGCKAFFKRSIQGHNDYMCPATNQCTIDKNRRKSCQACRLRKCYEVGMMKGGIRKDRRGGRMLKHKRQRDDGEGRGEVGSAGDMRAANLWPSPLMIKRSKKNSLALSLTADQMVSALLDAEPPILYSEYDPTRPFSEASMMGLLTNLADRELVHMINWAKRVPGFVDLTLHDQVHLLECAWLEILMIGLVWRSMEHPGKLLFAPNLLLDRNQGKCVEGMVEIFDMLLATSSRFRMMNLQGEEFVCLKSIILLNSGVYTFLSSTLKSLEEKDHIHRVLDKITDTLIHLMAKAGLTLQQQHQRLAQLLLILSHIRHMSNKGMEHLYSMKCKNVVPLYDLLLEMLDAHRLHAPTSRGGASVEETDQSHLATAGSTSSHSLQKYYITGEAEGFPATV

Values joined by “and” are separate entries in the source; they are usually repeats but may differ in a detail not shown here. Equal entries are not always repeated. Records with an inconclusive call do not appear. A number with no mark means an inactive call. Active and inactive are the calls of the source. Unless noted, the call rests on the fitted dose curve.

Chain of Bile acid receptor (Homo sapiens) (Q96RI1 whole entry, looked up): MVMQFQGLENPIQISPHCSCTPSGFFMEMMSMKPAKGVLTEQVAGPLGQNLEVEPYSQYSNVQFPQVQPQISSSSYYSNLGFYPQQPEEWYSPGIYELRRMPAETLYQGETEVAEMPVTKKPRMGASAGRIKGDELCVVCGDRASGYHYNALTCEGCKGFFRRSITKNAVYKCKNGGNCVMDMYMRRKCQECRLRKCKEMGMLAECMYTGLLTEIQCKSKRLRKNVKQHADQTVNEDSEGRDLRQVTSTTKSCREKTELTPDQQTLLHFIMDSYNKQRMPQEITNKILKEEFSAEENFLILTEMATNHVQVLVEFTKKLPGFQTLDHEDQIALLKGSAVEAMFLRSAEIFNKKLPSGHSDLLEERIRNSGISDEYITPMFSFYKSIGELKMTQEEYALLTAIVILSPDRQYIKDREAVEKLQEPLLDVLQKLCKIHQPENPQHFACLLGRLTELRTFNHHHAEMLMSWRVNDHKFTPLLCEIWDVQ
Chain of Glucocorticoid receptor (Homo sapiens) (P04150 whole entry, looked up): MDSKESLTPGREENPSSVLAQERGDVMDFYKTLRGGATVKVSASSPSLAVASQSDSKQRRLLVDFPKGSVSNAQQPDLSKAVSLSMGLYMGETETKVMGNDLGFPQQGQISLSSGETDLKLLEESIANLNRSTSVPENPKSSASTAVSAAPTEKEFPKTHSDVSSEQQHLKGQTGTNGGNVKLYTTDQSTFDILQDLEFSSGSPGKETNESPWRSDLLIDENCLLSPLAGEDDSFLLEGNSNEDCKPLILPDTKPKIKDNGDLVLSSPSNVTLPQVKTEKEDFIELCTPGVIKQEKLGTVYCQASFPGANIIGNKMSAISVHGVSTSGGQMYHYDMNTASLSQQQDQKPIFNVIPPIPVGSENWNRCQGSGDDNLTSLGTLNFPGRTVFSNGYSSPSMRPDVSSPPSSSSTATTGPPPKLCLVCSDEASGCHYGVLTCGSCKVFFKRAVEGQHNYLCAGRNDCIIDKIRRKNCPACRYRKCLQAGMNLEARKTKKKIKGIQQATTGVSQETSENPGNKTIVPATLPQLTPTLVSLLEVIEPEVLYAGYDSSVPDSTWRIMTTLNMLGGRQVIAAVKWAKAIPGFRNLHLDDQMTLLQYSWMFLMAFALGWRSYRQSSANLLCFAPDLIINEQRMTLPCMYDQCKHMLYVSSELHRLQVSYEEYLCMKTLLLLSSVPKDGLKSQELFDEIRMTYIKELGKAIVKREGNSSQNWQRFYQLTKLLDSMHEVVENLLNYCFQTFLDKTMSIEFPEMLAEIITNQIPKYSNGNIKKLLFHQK
Chain of Peroxisome proliferator-activated receptor gamma (Homo sapiens) (P37231 whole entry, looked up): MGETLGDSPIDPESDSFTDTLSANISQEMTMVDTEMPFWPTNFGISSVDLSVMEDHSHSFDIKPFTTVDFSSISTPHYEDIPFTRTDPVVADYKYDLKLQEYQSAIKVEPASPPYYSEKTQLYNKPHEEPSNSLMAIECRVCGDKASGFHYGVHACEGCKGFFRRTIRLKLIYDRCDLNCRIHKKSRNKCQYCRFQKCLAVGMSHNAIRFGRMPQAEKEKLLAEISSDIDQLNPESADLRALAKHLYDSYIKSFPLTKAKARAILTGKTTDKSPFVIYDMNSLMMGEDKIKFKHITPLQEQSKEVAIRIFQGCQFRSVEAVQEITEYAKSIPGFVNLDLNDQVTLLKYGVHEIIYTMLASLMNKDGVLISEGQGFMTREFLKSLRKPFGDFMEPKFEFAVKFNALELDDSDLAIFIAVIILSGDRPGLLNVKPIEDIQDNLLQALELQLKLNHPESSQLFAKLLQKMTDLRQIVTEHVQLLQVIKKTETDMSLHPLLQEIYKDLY

Turning to `Cc1ccc(N=Nc2c(O)ccc3ccccc23)c([N+](=O)[O-])c1`, the activation in assay [1] is 8.82%; in assay [4], -1.07%; in assay [7], -0.237%. In [2], the compound was classed as inactive. In addition, the Potency entry in [3] and in assay [5] was “inactive” throughout. For the same compound, the Potency in assay [6] is 24.3 µM (active).

On to `O=C(O)c1ccc2c(c1)C(=O)OC2=O`, for which the activation in assay [1] is 5.43%; in [4], 1.9%; in [7] it was 0.891%. Moreover, the outcome in assay [2] was inactive. For the same compound, the Potency entry in [3] and in assay [5] was “inactive” each time.

With `CC(Cl)(Cl)C(=O)OCCOc1cc(Cl)c(Cl)cc1Cl`, the figures for the activation in assay [1] and in assay [4] were 2.7% and -10.3%, respectively. Moreover, the compound was called inactive in assay [2] and in [9]. Also, the Potency entry in assay [3], in assay [5] and in assay [8] was “inactive” throughout.

Take `COc1ccccc1NC(=O)CC(C)=O`: the Potency entry in [10] and in assay [6] was “inactive” in each case. For the same compound, the result in [9] was inactive.

Take `CCCCC(CC)C(=O)OCCOCCOCCOC(=O)C(CC)CCCC` (centres undefined): the activation in [1] is 6.77%; in assay [4], -10%; in assay [7] it was -6.56%. Besides, the compound was classed as inactive in assay [2] and in [9]. Further, the Potency result in assay [5], in assay [8] and in assay [6] was “inactive” throughout.

Regarding `CCCCCCCCCCCCCC(=O)OC`, the activation in assay [1] was 9.07%; in assay [4], -4.01%; in assay [7], 0.501%. The result in assay [2] was inactive. The Potency result in [5] and in [8] was “inactive” each time.

Consider `C=Cc1ccc(P(c2ccccc2)c2ccccc2)cc1`, for which the activation in assay [1] is 8.38%; in [4], -2.27%; in [7], 0.802%. For the same compound, the call in assay [2] was inactive. Moreover, the Potency result in [3], in assay [5], in assay [8] and in assay [6] was “inactive” in each case.

Take `CCCCCCCCCCCCCCCCCC(N)=O`: the results for the activation in assay [1], in [4] and in assay [7] were 5.45%, -6.09% and -1.76%, respectively. For the same compound, the call in [2] and in [9] was inactive. The Potency entry in assay [3] was “inactive”.

As for `Nc1ccc(N)c2c1C(=O)c1c(N)ccc(N)c1C2=O`, the activation in assay [1] is 5.62%; in assay [4], 0.353%; in assay [7], 7.06%. Moreover, the compound was called inactive in assay [2] and in [9]. Besides, the Potency entry in [3], in assay [5] and in assay [8] was “inactive” throughout. For the same compound, in assay [6], the Potency was 27.3 µM (active).

As for `O=C(O)CN(CCCN(CC(=O)O)CC(=O)O)CC(=O)O`, the activation was -11.6% in [1], 16.2% in [4] and 0.672% in assay [7]. In assay [3], the Potency entry was “inactive”. Besides, the compound was classed as inactive in assay [9].

With `CO/N=C1\C[C@]2(C[C@@H]3C[C@@H](C/C=C(\C)C[C@@H](C)/C=C/C=C4\CO[C@@H]5[C@H](O)C(C)=C[C@@H](C(=O)O3)[C@]45O)O2)O[C@H](/C(C)=C/C(C)C)[C@H]1C`, the Potency in assay [10] was 7.94 µM [inhibitor] (active).

`CCCCCCCCCCCCCCC(=O)OC`: the call in assay [2] and in assay [9] was inactive. Moreover, the Potency entry in assay [3], in [5], in assay [8] and in assay [6] was “inactive” each time. The figures for the activation in assay [4] and in [7] were -1.65% and 0.418%, respectively.

`CN(C)Cc1cc(CN(C)C)c(O)c(CN(C)C)c1`: the activation in assay [1] was -17.5%; in [7] it was -0.675%. Besides, in [2], the compound was classed as inactive. Also, the Potency result in assay [3], in assay [5] and in assay [6] was “inactive” in each case.

In the case of `C[Si](Cl)(Cl)c1ccccc1`, the activation in assay [1] was 5.21%; in assay [4], 17.8%; in assay [7], 0.494%. Besides, the result in assay [2] and in assay [9] was inactive. The Potency result in [3] and in assay [5] was “inactive” throughout.

On to `C[C@]12CCC(=O)C=C1CC[C@@H]1[C@@H]2[C@@H](O)C[C@]2(C=O)[C@@H](C(=O)CO)CC[C@@H]12`, for which the Potency in [1] is 15.8 µM (active). Also, the Potency result in [3], in [8] and in assay [6] was “inactive” in each case. Further, the compound was called inactive in [9]. In addition, the activation in assay [7] was -3.08%.

As for `C=Cc1ccccc1Br`, the outcome in assay [2] and in assay [9] was inactive. The Potency entry in [3], in assay [5] and in assay [6] was “inactive” in each case. Moreover, the results for the activation in assay [4] and in assay [7] were -5.73% and -1.27%, respectively.

Regarding `CCCCCCCCCC[N+](C)(C)Cc1ccccc1`, the activation in assay [1] was -12.2%; in assay [4], -4.12%; in assay [7] it was 4.29%. Further, the Potency result in assay [5] and in [8] was “inactive” in each case.

For `CC1COCc2cc3c(cc21)C(C)(C)C(C)C3(C)C` (centres undefined), the activation in assay [1] was 12.8%; in assay [4], 13.9%; in assay [7] it was 1.51%. For the same compound, the result in assay [2] and in assay [9] was inactive. Moreover, the Potency result in assay [3] and in [6] was “inactive” throughout.

Turning to `FC(F)(F)c1ccc(Cl)c(Cl)c1`, the values for the activation in assay [1], in assay [4] and in assay [7] were 6.47%, -1.21% and -0.0768%, respectively. For the same compound, the result in [2] and in assay [9] was inactive. Also, the Potency result in [5] and in [8] was “inactive” throughout.

On to `O=C(O)CN(CCO)CCN(CC(=O)O)CC(=O)O`, for which the activation is 3.88% in assay [1], -10.4% in assay [4] and -1.52% in assay [7]. Further, the compound was called inactive in assay [2] and in assay [9]. Besides, the Potency entry in assay [3], in assay [5], in assay [8] and in assay [6] was “inactive” in each case.

For `CCOC(=O)C1=NN(c2ccc(Cl)cc2Cl)C(C)(C(=O)OCC)C1` (centres undefined), the results for the activation in [1], in assay [4] and in assay [7] were -14.3%, -2.41% and -1.4%, respectively. Moreover, the compound was classed as inactive in assay [2] and in assay [9]. For the same compound, the Potency result in assay [6] is “inactive”.

In the case of `CC1(C)[C@@H](C=C(Cl)Cl)[C@@H]1C(=O)OCc1cccc(Oc2ccccc2)c1`, the activation in assay [1] was -22.2%. Besides, the outcome in [2] was inactive. Further, the Potency entry in assay [5] was “inactive”.

As for `CN=C(N)NCC1CCOC1` (centres undefined), the activation in [1] was 2.67%; in assay [4], -0.0864% and -2.61%. In addition, the Potency result in assay [3] and in assay [5] was “inactive” throughout. Also, the Potency in assay [6] is 21.7 µM (active).

With `C=C(C)C(=O)OCCOC(=O)C(=C)C`, the compound was called inactive in assay [2] and in assay [9]. In addition, the figures for the activation in assay [4] and in assay [7] were -0.861% and -0.69%, respectively. The Potency result in assay [8] and in assay [6] was “inactive” in each case.

For `CN(C)c1nc(=O)n(C2CCC(O)CC2)c(=O)n1C` (centres undefined), the activation in assay [1] was 6.02%; in [4], 6.12%. Further, the result in [2] was inactive. The Potency entry in assay [3], in assay [5] and in assay [6] was “inactive” each time.

(Values after PubChem BioAssay (NCATS).)
